Results filed as inconclusive are left out. Active and inactive are the calls of the source. Rule for the calls, unless noted: active = hit-call score of the fitted dose curve at least 0.9, where 1 is the maximum; inactive = score below 0.9.

Experimental findings from PubChem BioAssay (EPA / NIEHS) are described below.

The first assay has as its system SRY-box transcription factor 2 (SOX2) Protein Expression, Deisenroth Lab, SOX2 (gene 6657). As to the kind of experiment: CCTE_Deisenroth_DEVTOX-GLR_Endo_SOX2: CCTE's DevTox GLR-Endo Assay Evaluation of SRY-box transcription factor 2 (SOX2) Protein Expression, Deisenroth Lab (AID 2284412; active = hit-call score of the fitted dose curve at least 0.9, where 1 is the maximum). The procedure:
CCTE_Deisenroth_DEVTOX-GLR_Endo assay is a cell-based, multiplex-readout assay that uses RUES2-GLR, a human pluripotent cell line, with measurements taken at 48 hours after chemical dosing in a 384-well microplateCCTE_Deisenroth_DEVTOX-GLR_Endo_SOX2 is 1 of 4 assay components calculated from the CCTE_Deisenroth_DEVTOX-GLR_Endo assay and it measures the percentage of cells in an ectoderm state. Using a type of inducible fluorescent protein reporter, gain-of-signal activity can be used to understand changes in gene expression with fluorescent microscopy. The percentage SOX2+ cells are determined by calculating the number of SOX2+ cells divided by the cell count. To generalize the intended target to other relatable targets, this assay component is annotated to the transcription factor intended target family, where the subfamily is SRY-related HMG-box.Data from the assay component CCTE_Deisenroth_DEVTOX-GLR_Endo_SOX2 was analyzed as 1 assay endpoint. The endpoint is the percent SOX2+ cell population minus the 0.2% DMSO control in the CCTE_Deisenroth_DEVTOX-GLR_Endo assay. Furthermore, this assay endpoint can be referred to as a secondary readout, because this assay has produced multiple assay endpoints where this one serves as a measure of ectoderm differentiation.
All assay protocols are aligned to the DevTox GLR-Endo assay workflow. Cells are seeded into 384-well microplates for 24 hours prior to initiating differentiation in defined media for a total duration of 48 hours. A total of two chemical exposures are administered in 24-hour intervals during the 48-hour differentiation period. At the assay termination point, cells are fixed and stained with a fluorescent dye demarcating the nucleus. High-content imaging is used to acquire brightfield and fluorescent channel images across 5 fields per well. Cell identification and mean biomarker fluorescence intensities are calculated with image analysis software to determine the total cell counts for viability assessment and the biomarker expression frequency for each lineage-dependent assay. A typical experimental design tests a 10-point concentration series (1 nM - 200 uM) for 28 compounds in single technical replicate. Assay plate controls include non-differentiated pluripotent cells (baseline control), lineage-specific differentiated cells (differentiation control), and DMSO solvent exposed differentiated cells (solvent control). Experiments typically comprise a minimum of four experimental replicates (n=4).
On to `Cn1c(=O)c2c(ncn2C)n(C)c1=O`, for which the AC50 – broadly, the concentration giving half of the maximal activity seen – was 33.8 µM (active).
Still for that read-out and setting: the same measure for `CC[C@H](C)C(=O)O[C@H]1C[C@@H](C)C=C2C=C[C@H](C)[C@H](CC[C@@H]3C[C@@H](O)CC(=O)O3)[C@H]21`: 62.1 µM (active).
Consider `C[C@](N)(Cc1ccc(O)c(O)c1)C(=O)O`, for which the result was inactive.
As to `Nc1nc2ncc(CNc3ccc(C(=O)N[C@@H](CCC(=O)O)C(=O)O)cc3)nc2c(=O)[nH]1`, the compound was called inactive.

In another assay the test system is SRY-box transcription factor 17 (SOX17) Protein Expression, Deisenroth Lab, SOX17 (gene 64321). As to the kind of experiment: CCTE_Deisenroth_DEVTOX-GLR_Endo_SOX17: CCTE's DevTox GLR-Endo Assay Evaluation of SRY-box transcription factor 17 (SOX17) Protein Expression, Deisenroth Lab (AID 2284413). The essentials: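 Seed RUES2-GLR cells 24 h; start endoderm differentiation; dose at 0 and 24 h (1 nM - 200 uM, 10 points); fix at 48 h, stain nuclei, image 5 fields/well; compute SOX17+/total cells vs 0.2% DMSO.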
On to `NC(=O)NO`, for which the outcome was inactive.
Same read-out and setting: next, `Cn1c(=O)c2c(ncn2C)n(C)c1=O`: “inactive”.
Turning to `CC[C@H](C)C(=O)O[C@H]1C[C@@H](C)C=C2C=C[C@H](C)[C@H](CC[C@@H]3C[C@@H](O)CC(=O)O3)[C@H]21`, the AC50 is 6.57 µM (active).
Take `O=C(O)c1cc(N=Nc2ccc(S(=O)(=O)Nc3ccccn3)cc2)ccc1O`: the compound was called inactive.
The same measure, in the same setting: next, `C[C@](N)(Cc1ccc(O)c(O)c1)C(=O)O`: “inactive”; `Nc1nc2ncc(CNc3ccc(C(=O)N[C@@H](CCC(=O)O)C(=O)O)cc3)nc2c(=O)[nH]1`: “inactive”.
On to `O=C1CCC(N2C(=O)c3ccccc3C2=O)C(=O)N1` (stereo unspecified), for which the AC50 was 1.56 µM (active).
